Compound activity (PubChem)
UDG counter – blocks uracil-DNA glycosylase in AID counter-screen; FRET deamination/UDG coupled assay, UDG read, 4 h; Potency, µM (titrated, usually from 115 µM), without a hit: top-dose activity change, negative = inhibition, usual class: inhibitors; hit rate 0.14% among 91,000; AID 1347430; note: nearly all actives have a fitted effect of over 65% in size
AID inh – blocks human AID cytidine deaminase activity; Q9GZX7; AID deamination FRET fluorescence, UDG-coupled, 4 h; Potency, µM (doses to about 115 µM), most hits filed as inhibitors; hit rate 0.32% among 91,000; AID 1347428; note: nearly all actives have a fitted effect of over 25% in size
Target sequence (Q9GZX7 whole entry, looked up): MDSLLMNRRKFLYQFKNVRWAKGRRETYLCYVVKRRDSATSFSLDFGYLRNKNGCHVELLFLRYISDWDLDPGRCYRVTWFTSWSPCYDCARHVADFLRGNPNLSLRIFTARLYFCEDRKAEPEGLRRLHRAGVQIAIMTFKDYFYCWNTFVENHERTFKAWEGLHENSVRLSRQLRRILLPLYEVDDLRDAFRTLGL
* = called active by the depositor; i = inactive; ? = inconclusive; [ ] = another dose, or the depositor's remark. Compounds with a hit are over-represented: about 0.47% of the library has one in this group of screens. Calls come from the whole dose curve; as a rule, active = well fitted curve in the direction sought with a large enough effect; inconclusive = small, poorly fitted or top-dose-only effect, or another doubt; inactive = no such curve, though single readings can be large; an effect the other way counts as inactive or inconclusive. % is set by controls: 0 for no effect and ±100 for the full control effect; potency is the fitted concentration of half-maximal effect.

SMILES	UDG counter	AID inh
N=C(N)c1cccc(N)c1	-27%	i
O=C1CCCC2=C1C(c1ccc(C(F)(F)F)cc1)C1=C(N2)c2ccccc2C1=O (configuration not stated)	-1%	i
Cc1ccccc1OCC(=O)NC12CC3CC(CC(C3)C1)C2	-18%	i
CCCn1nc(C(=O)OCC(=O)Nc2ccc3c(c2)OC(F)(F)O3)c2ccccc2c1=O	-3%	i
COc1cc(C(c2c(C)[nH][nH]c2=O)c2c(C)[nH][nH]c2=O)ccc1OC(=O)c1ccccc1OC	-14%	?
CC(C)Oc1ccc(CNC(=O)Nc2ccc3c(c2)N(C)C(=O)c2ccccc2S3)cc1	-14%[57.5 µM]	?
COc1cc2c(=O)c(C(=O)c3ccc(C)c(C)c3)cn(Cc3ccccc3)c2cc1OC	-11%	?
COc1cccc(NC(=O)CCN2CCN(c3ccccc3)CC2)c1	-7%	i
O=C(CSc1nccn1-c1cccc(Cl)c1)Nc1cccc(C(F)(F)F)c1	-20%	32µM*
Cc1ccc(OCCn2c(C3CC(=O)N(Cc4ccc(F)cc4)C3)nc3ccccc32)c(C)c1 (configuration not stated)	?	35µM*
COc1cc(/C=C(\C#N)C(=O)Nc2nnc(C(F)(F)F)s2)ccc1OCc1ccc(C(F)(F)F)cc1C(F)(F)F	-7%	50µM*
Cc1ccc2nc(-c3cc(C)sc3C)cc(C(=O)O)c2c1	-4%	i
CCN1CCN(CC(=O)c2c(C)[nH]c3cc(C)ccc23)CC1	-1%	i
CCn1cc(C(=O)NCCc2ccc(OC)c(OC)c2)c(=O)c2cc(S(=O)(=O)N(C)C3CCCCC3)ccc21	-23%	16µM*
O=C(O)c1ccc(-n2c(/C=C\c3ccc(O)cc3)nc3ccccc3c2=O)cc1	-7%	i
COc1ccc(Nc2ncc3c(n2)CCN(Cc2ccc(Br)s2)C3)c(OC)c1	-8%	i
O=C(CSc1ncnc2nc[nH]c12)NCc1cccc(Cl)c1	-4%	i
Cc1ccc(C)c(N2CCN(C(=O)Cn3nc(Cc4cccnc4)c4ccccc4c3=O)CC2)c1	-6%[57.5 µM]	71µM*
Cc1ccc(Cc2c(C)nc3c(-c4ccccc4)c(C)[nH]n3c2=O)cc1	-5%	i
Cc1nn(-c2ccccc2)c(OC(=O)C(C)C)c1Sc1ccc(Cl)cc1	-21%	?
CN(C)CCCNc1cc(N2CCN(C3CCCCC3)CC2)c2noc3c2c1C(=O)c1ccccc1-3	31%	40µM*
Cc1ccc(CNC(=O)c2ccc3nc(N4CCCCC4)sc3c2)cc1	-9%	i
COc1ccc(C(=O)N(Cc2ccco2)Cc2ccc(C)o2)cc1	13%[57.5 µM]	i
O=C(NC1CCCc2ccccc21)C1CC=CCC1 (configuration not stated)	1%	i
Cc1cc(C)cc(NC(=O)COCc2cc(-c3ccc4c(c3)OCO4)on2)c1	79µM*	?
SMILES	UDG counter	AID inh
O=c1c2nccnc2nc(SCc2cccc(F)c2)n1Cc1ccc2c(c1)OCO2	6%	i
Cc1ccc(-c2nc3ccc(C)cc3c(C(=O)O)c2C)cc1	10%	i
COc1cccc(Cn2cc(C(=O)c3ccc(Cl)cc3)c(=O)c3ccccc32)c1	-15%	28µM*
CCC1CCCCN1S(=O)(=O)c1ccc2c(c1)CCCN2C(C)=O (configuration not stated)	0%	i
Cc1ccc(C)c(C(=O)CSc2nc(-c3ccccc3)nc3c2CCCC3)c1	0%	i
Cc1nc(-c2ccc(F)cc2)sc1CCNC(=O)c1ccccc1	5%	i
Oc1ccc(NCc2ccccc2OCc2ccc(Cl)cc2)cc1	-11%	32µM*
COc1ccc(S(=O)(=O)N2CCn3cccc3C2c2ccccc2)cc1 (configuration not stated)	?	i
Cc1cccc(OCC(=O)N(Cc2ccc(N(C)C)cc2)Cc2ccco2)c1C	-18%	?
O=C(NCCc1c[nH]c2ccc(Cl)cc12)c1ccncc1	-5%	i
CC(C)(C)C(=O)Nc1ccc(N2CCCCC2)c2ccncc12	3%	i
CC(=O)N1CCc2c(sc3c2c(=O)n(Cc2ccccc2)c(=O)n3Cc2ccccc2Cl)C1	-29%	22µM*
O=C(NCc1cnn(-c2ccccc2)c1)C1CCN(S(=O)(=O)c2ccc(F)cc2)CC1	-4%	i
CN(C)CCCN(Cc1ccc(Cl)cc1Cl)Cc1ccc(Cl)cc1Cl	-5%	i
Cn1c2ccccc2c2c(C(=O)N3CCN(c4cccc(C(F)(F)F)c4)CC3)cn(C3CCCCC3)c(=O)c21	-13%	?
CCCCN(C)c1ccc(-c2n[nH]c(=O)c3ccccc23)cc1[N+](=O)[O-]	89µM*	i
CCC1CCCCN1S(=O)(=O)c1cc2c3c(c1)CC(=O)N3CCC2 (configuration not stated)	89µM*	i
CCCOc1ccc(-c2nn(-c3ccccc3)cc2C2NC(=O)NC(C)=C2C(=O)OCC)cc1 (configuration not stated)	89µM*	?
Cc1cccn2c(=O)c3cc(C(=O)N(Cc4ccccc4)C(C)C)sc3nc12	0%	79µM*
Cc1ccccc1NC(=O)c1ccc2c(c1)CCC2	-1%	i
CCCN(CCC)CC(O)Cn1cc(/C=C/C(=O)c2ccc(C)cc2)c2ccccc21 (configuration not stated)	-15%	35µM*
COCCCNC(=O)c1oc2c(c1C)-c1nn(Cc3ccc(Cl)cc3)cc1CC2	-14%[57.5 µM]	i
CCOc1ccc2nc(NC(=O)c3noc4c3COc3ccccc3-4)sc2c1	2%	i
N#Cc1nc(Cc2ccccc2)oc1NCc1ccc(F)cc1	-11%	i
Clc1ccc(-c2noc3ncnc(NCCc4ccccc4)c23)cc1	-10%	25µM*
SMILES	UDG counter	AID inh
CCC(C(=O)NCc1cccc(Br)c1)n1nc(C)c2c(C)n(-c3ccccc3)nc2c1=O (configuration not stated)	-19%	?
CC(C)Cc1ccc(S(=O)(=O)N2CCC(c3ccncc3)CC2)cc1	-9%	35µM*
COc1ccccc1NC(=O)C1CCN(c2nccnc2Sc2ccc(C)cc2)CC1	?	i
Nc1c(S(=O)(=O)O)cc(Nc2ccc(Nc3nc(Cl)nc(Nc4ccc(S(=O)(=O)O)cc4)n3)c(S(=O)(=O)O)c2)c2c1C(=O)c1ccccc1C2=O	-19%	22µM*
CC(C)(C)c1ccc(OCc2nc3ccccc3n2CCOc2ccccc2)cc1	-16%	32µM*
Clc1ccccc1-c1nnc(SCc2nc(-c3ccccc3)no2)n1-c1ccccc1	79µM*	?
O=C1CCC(C(=O)OC2CCOC2=O)=NN1 (configuration not stated)	-3%	i
O=C(CSc1nnc(N2CCOCC2)n1-c1cccc(F)c1)Nc1ccc2c(c1)OCCO2	-2%	i
CCc1c(C)nc(Nc2nc(C)c3cccc(OC)c3n2)[nH]c1=O	0%	?
Cc1ccc(C)c(C(=O)CSc2cccc3cccnc23)c1	-9%	35µM*
O=C(COC(=O)c1ccc(S(=O)(=O)NCc2ccco2)cc1)c1ccc(F)cc1	-11%	i
O=C(O)CN1C(=O)S/C(=C\c2cn(CC(=O)N3CCOCC3)c3ccccc23)C1=O	9%	i
O=C(CC1N=C2c3ccccc3N=C(SCc3ccccc3F)N2C1=O)NCCc1ccccc1 (configuration not stated)	?	35µM*
O=C(c1cc2ccc3cccnc3c2[nH]1)N1CCN(c2ccc(Cl)cc2)CC1	-5%	i
Oc1ccc(-c2cn3ccsc3n2)cc1	-9%	i
